From PubChem
HTR5A ag = activates human HTR5A in OPRM1-OPRD1 agonist counter-screen | HTR5A agonist assay, luminescence, cell-based | AID 504692 | 340,000 tested, 0.61% active | activation, % at 9.3 µM; in the data active means activation mostly above about 9.5%, no sharp cut-off; inactive means mostly below about 7.6%;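 further: 0% = cells with vehicle only and 100% = reference agonist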
MOR-DOR ag = OPRM1-OPRD1 heterodimerization agonism | activation, % at 9.3 µM | AID 504326 | P35372+P41143 | cells, luminescence | 340,000 tested, 0.3% active; in the data active means activation above about 18%;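 further: 0% = vehicle-treated cells and 100% = reference agonist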
Target sequence (P35372 whole entry, looked up): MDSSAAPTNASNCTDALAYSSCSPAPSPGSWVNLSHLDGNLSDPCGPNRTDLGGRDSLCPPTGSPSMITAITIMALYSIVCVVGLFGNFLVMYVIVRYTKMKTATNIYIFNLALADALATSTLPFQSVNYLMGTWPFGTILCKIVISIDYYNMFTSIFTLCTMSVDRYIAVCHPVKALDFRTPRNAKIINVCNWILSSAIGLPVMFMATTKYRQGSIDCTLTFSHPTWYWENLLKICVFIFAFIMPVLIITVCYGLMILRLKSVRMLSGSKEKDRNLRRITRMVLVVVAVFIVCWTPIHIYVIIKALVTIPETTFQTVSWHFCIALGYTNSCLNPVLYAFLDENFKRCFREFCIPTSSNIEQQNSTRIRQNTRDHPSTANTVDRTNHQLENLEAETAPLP
Target sequence (P41143 whole entry, looked up): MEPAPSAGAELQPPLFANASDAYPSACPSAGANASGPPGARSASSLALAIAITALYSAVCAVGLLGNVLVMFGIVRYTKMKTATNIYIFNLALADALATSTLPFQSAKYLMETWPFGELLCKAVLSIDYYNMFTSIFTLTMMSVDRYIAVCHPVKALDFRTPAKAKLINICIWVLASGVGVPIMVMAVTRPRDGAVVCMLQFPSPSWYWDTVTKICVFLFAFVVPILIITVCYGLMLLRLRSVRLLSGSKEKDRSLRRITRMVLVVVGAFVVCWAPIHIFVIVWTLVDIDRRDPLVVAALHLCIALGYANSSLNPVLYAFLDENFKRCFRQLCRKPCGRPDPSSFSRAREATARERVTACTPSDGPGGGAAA
HTR5A inv ag = counter-screen for OPRM1-OPRD1 inverse agonists: human HTR5A inverse agonism. P47898. HTR5A cell line, luminescence. inhibition, % at 9.3 µM. 340,000 tested, 0.083% active. AID 504634; in the data active means inhibition mostly above about 23%, no sharp cut-off; inactive means mostly below about 18%;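 further: 0% = cells with DMSO and 100% = no-cell wells with DMSO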
HTR2A ag = agonists of mouse serotonin 5-HT2A receptor (HTR2A); activation, % at 7.6 µM; CHO-K1 mHTR2A beta-arrestin complementation, luminescence; percent of 30 µM serotonin response; 360,000 tested, 0.66% active; P35363; AID 624169;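 active means activation above a run cutoff, the mean activation of all tested compounds plus 3 SD, cut at about 14% in these data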;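 further: 0% = plate median of compound wells and 100% = 30 µM serotonin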
MOR-DOR inv ag = inverse agonists of human mu-delta opioid receptor heterodimerization | P35372+P41143 | cell-based MOR-DOR heterodimer luminescence, inverse agonism | inhibition, % at 9.3 µM | 340,000 tested, 0.21% active; in the data active means inhibition above about 22%, passing the limit was not always enough;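 further: 0% = cells with DMSO and 100% = wells without cells with DMSO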
MOR ag counter = counter-screen for mouse HTR2A agonists: human mu opioid receptor agonists. shares compounds with HTR2A ag. AID 624380. 2,300 tested, 5.3% active. activation, % at 9.3 µM. U2OS OPRM1 beta-arrestin PathHunter, luminescence; DMSO 0%, DAMGO 9.3 µM 100%;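 active means mean activation above the mean of DMSO-only wells plus 3 SD, cut at about 0.5% in these data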
HTR2A ag conf = confirmation of mouse HTR2A serotonin receptor agonists; 2,300 tested, 19% active; AID 624381; CHO-K1 PathHunter beta-arrestin recruitment, luminescence; DMSO 0%, 30 µM serotonin 100%; activation, % at 7.6 µM; shares compounds with HTR2A ag;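 active means mean activation across triplicates above the hit threshold derived in the original primary screen, cut at about 15% in these data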
* hit, by the source's call; . = not tested or not shown. Only some compounds are listed: those with a hit (about 1.6% of all), similar ones and a draw of the others.

SMILES	HTR5A ag	MOR-DOR ag	HTR5A inv ag	HTR2A ag	MOR-DOR inv ag	MOR ag counter	HTR2A ag conf
O=C(O)c1nn(Cc2ccc(Cl)cc2)c2ccccc12	.	.	.	15*	.	0	0
Cc1ccc(C2SCC(=O)Nc3c2c(=O)[nH]n3C2CCOC(C)(C)C2)cc1 (configuration not stated)	-3	-3	9	0	12	.	.
C#CC[N+]1(C)[C@@H]2CC(OC(=O)C(CO)c3ccccc3)C[C@H]1C(O)C2 (some centres not stated)	-4	-5	15	7	22	.	.
Cc1cccc(C)c1OP(N)(=O)Oc1c(C)cccc1C	-5	1	13	18*	-3	-1	-2
c1ccc2c(CCNCc3ccc4c(c3)OCO4)c[nH]c2c1	5	0	2	30*	-1	0	38*
COc1ccc(CCn2c(O)c(/C=N/N3CCOCC3)c(=O)[nH]c2=O)cc1OC	.	.	.	1	.	.	.
O=C(C(=O)N1CCOCC1)c1cn(Cc2ccccc2)c2ccccc12	6	-2	-15	2	8	.	.
COc1ccc(OCC(=O)N2CCN(Cc3c[nH]c4ccccc34)CC2)cc1	1	2	-28	26*	-10	-1	16*
Cn1nccc1C(=O)N1CCC2(CC1)OCCO2	8	-1	2	-8	4	.	.
NCCNc1ccc([N+](=O)[O-])c2cccnc12	1	-1	-14	22*	3	-1	6
COC(=O)C1=C(c2ccc(F)cc2OCc2ccccc2)C[C@@H]2CC[C@H]1N2C(=O)NCCNC(C)=O	9	-1	0	-3	5	.	.
CCCN1CCC[C@@H]2Cc3[nH]ncc3C[C@H]21	0	-2	-2	42*	8	-1	171*
N#Cc1c(/N=C/C2C(=O)NC(=S)NC2=O)sc2c1CCCC2	5	-1	-3	15*	7	-1	36*
CCOc1ccccc1CNCCc1ccc2c(c1)OCO2	-4	-3	15	53*	12	0	25*
CNCC(=O)c1ccc(O)c(O)c1	.	.	.	31*	.	0	90*
OC1CCCCC1N1CCC(c2ccccc2)CC1 (configuration not stated)	0	-2	2	-3	10	.	.
CSCCC(N=Cc1c(O)n(-c2ccc(Br)cc2)c(=O)[nH]c1=O)C(=O)OC(C)(C)C (configuration not stated)	11	0	-26	2	2	.	.
CCC(=NCc1cccnc1)c1c(O)n(-c2ccc(C)cc2)c(=O)[nH]c1=O	3	-1	-8	2	4	.	.
CNCCc1c[nH]c2ccccc12	.	.	.	32*	.	-1	16*
CCc1ccc(CNCCc2c[nH]c3ccccc23)cc1	6	1	-20	16*	-7	0	9
CC12CN3CC(C)(CN(C1)P3(=O)Oc1ccccc1)C2=O (configuration not stated)	1	0	-30	-4	-2	.	.
O=C(Cc1ccccc1)N1CCN(Cc2c[nH]c3ccccc23)CC1	2	2	-21	22*	-13	-1	10
COc1ccc(Cl)cc1C(=O)C1CCCN(CCO)C1 (configuration not stated)	-1	-1	2	-6	6	.	.
Cn1cccc1CN1CCN(C(=O)COc2ccccc2)CC1	1	-1	-17	-4	4	.	.
FC(F)(F)Oc1ccc(NC2=NCCCS2)cc1	-4	-1	15	15*	6	-1	-1
CC1CC2(O)c3no[n+]([O-])c3CCC2N1O (configuration not stated)	-2	-5	24	7	25	.	.
O=C(N/N=C/c1c(O)n(Cc2ccco2)c(=O)[nH]c1=O)c1ccccc1O	2	-5	-6	-3	26	.	.
